Source: paper PMC5700166
Positions count from the first letter of the chain named.

Key:
Assay in all cases: protein-binding microarray (PBM); PBM: ~300 nM protein, 6 mM HEPES pH 7.8, 80 mM KCl, 0.5 mM EDTA, 0.5 mM EGTA, 6% glycerol, 35 ng/ul poly-dIdC, 1% milk, 1 h, room temperature; Ap Aiptasia and Nv Nematostella (sea anemones) / Co Capsaspora / Aq Amphimedon (sponge) / Dm Drosophila / Hu human; RHD is the Rel homology domain; high values mean tight binding
Conditions in all cases: dsDNA, one strand shown
GST-Ap-NF-kB RHD = target: T1, GST-Ap-NF-kB RHD (Exaiptasia pallida (Aiptasia), UniProt A0A913YAJ5 2-422)
T1 sequence: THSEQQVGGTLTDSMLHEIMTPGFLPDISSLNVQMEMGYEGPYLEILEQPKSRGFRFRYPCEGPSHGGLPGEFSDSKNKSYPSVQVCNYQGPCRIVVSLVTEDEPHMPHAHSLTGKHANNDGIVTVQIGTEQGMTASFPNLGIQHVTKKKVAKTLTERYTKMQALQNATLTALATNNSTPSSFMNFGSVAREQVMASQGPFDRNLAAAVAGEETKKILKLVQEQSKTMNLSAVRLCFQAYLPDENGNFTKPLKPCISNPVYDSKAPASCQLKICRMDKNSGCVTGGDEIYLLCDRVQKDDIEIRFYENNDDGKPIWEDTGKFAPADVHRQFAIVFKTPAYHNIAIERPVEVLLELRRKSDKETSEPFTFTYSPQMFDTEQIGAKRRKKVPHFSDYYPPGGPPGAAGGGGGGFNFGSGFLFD

[1] = target: T2, GST-Nv-NF-kB (Cys allele) (Nematostella vectensis, UniProt E5G601 2-411)
T2 sequence: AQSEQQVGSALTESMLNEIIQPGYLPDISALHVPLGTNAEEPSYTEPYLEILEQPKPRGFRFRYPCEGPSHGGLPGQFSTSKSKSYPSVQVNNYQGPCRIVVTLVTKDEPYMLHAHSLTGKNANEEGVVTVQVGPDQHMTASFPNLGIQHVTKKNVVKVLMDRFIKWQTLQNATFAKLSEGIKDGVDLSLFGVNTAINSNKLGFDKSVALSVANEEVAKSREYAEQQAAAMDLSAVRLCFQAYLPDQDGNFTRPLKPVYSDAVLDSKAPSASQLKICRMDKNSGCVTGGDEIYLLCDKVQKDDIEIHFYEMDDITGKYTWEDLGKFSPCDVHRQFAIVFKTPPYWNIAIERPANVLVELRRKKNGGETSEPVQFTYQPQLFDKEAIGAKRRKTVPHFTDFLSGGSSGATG

[2] = target: T3, GST-Nv-NF-kB (Ser allele) (Nematostella vectensis, UniProt A7UNT2 2-411)
T3 sequence: T2 sequence with Q21R, C66S, S207N, E215Q, V217A, E225K, A268E, D399E

GST-Co-NF-kB = target: T4, GST-Co-NF-kB (Capsaspora owczarzaki, UniProt F1ARL5 200-546)
T4 sequence: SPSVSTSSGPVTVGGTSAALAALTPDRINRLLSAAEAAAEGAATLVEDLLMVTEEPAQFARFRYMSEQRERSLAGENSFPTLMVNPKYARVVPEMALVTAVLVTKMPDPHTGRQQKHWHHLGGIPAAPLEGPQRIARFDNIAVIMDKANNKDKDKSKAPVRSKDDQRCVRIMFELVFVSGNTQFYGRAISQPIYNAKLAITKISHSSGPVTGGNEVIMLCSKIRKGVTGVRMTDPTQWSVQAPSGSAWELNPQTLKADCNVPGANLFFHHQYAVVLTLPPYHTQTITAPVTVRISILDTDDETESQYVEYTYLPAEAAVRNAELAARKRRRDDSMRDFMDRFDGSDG

GST-Dm-Relish = target: T5, GST-Dm-Relish (Drosophila melanogaster, UniProt Q94527 99-473)
T5 sequence: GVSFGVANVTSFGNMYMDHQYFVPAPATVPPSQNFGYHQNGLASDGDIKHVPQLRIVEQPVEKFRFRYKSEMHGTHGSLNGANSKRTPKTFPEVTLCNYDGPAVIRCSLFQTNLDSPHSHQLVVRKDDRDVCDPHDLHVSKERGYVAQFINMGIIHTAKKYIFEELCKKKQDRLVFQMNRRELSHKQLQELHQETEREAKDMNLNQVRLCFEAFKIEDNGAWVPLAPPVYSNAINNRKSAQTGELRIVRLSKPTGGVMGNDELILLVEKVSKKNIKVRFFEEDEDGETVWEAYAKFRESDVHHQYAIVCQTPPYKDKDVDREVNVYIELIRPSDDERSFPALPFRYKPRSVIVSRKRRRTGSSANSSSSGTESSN

GST-Aq-NF-kB = target: T6, GST-Aq-NF-kB (Amphimedon queenslandica, UniProt A9Y5G7 2-389)
T6 sequence: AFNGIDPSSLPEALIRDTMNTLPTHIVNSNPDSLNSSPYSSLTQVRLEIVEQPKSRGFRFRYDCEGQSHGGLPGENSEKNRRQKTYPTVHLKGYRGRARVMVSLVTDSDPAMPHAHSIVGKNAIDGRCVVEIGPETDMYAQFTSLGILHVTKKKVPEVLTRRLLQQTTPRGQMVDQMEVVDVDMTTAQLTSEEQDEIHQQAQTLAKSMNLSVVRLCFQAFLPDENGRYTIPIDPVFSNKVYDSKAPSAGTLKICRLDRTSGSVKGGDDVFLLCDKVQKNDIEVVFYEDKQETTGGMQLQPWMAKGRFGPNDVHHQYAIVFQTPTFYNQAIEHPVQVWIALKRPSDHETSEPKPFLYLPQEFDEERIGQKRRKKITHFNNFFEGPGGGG

GST-Hu-p50 = GST-Hu-p50 (Homo sapiens, UniProt P19838 7-356)
Sequence of GST-Hu-p50 (P19838 7-356): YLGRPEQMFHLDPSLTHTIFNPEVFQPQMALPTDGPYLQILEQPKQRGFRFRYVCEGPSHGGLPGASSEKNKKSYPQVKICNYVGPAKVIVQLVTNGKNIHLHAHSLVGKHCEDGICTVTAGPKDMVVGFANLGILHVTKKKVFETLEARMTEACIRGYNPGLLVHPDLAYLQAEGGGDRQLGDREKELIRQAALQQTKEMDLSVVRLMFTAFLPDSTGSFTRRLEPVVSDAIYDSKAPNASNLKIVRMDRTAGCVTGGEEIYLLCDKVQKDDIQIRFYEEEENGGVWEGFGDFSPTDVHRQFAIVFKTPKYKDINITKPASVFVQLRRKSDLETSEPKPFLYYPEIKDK

| Sequence | binding signal (GST-Ap-NF-kB RHD) | binding signal [1] | binding signal [2] | binding signal (GST-Co-NF-kB) | binding signal (GST-Dm-Relish) | binding signal (GST-Aq-NF-kB) | binding signal (GST-Hu-p50) |
| --- | --- | --- | --- | --- | --- | --- | --- |
| CCGATTAACATCACGGCATTCCCTGATGTTAATCGGGTCTTGATTCGCTTGACGCTGCTG | 2 z-score | 2.64 z-score | 2.35 z-score | 1.73 z-score | 2.31 z-score | 3.81 z-score | 1.4 z-score |
| CCGATTAACATCAGGGCAACCCCTGATGTTAATCGGGTCTTGATTCGCTTGACGCTGCTG | 3.77 z-score | 2.55 z-score | 1.13 z-score | 1.28 z-score | 4.15 z-score | 5.95 z-score | 3.08 z-score |
| CCGATTAACATCAACGTGGGAAATGATGTTAATCGGGTCTTGATTCGCTTGACGCTGCTG | 1.56 z-score | 2.36 z-score | 1.77 z-score | 2.91 z-score |  | 1.71 z-score | 1.29 z-score |
| CCGATTAACATCAAGGTTTCCCCTGATGTTAATCGGGTCTTGATTCGCTTGACGCTGCTG | 7.4 z-score | 8.19 z-score | 10.3 z-score | 8.15 z-score | 7.08 z-score | 6.28 z-score | 6.46 z-score |
| CCGATTAACATCAAAGGGAATAGTGATGTTAATCGGGTCTTGATTCGCTTGACGCTGCTG | 2.26 z-score | 2.76 z-score | 2.94 z-score | 1.98 z-score |  | 2.54 z-score | 1.25 z-score |
| CCGATTAACATCAATTGGGAAAATGATGTTAATCGGGTCTTGATTCGCTTGACGCTGCTG | 1.52 z-score | 2.96 z-score | 4.08 z-score | 2.47 z-score |  | 1.4 z-score | 2.04 z-score |
| CCGATTAACATCAAAACCCCCCGTGATGTTAATCGGGTCTTGATTCGCTTGACGCTGCTG | 8.43 z-score | 6.29 z-score | 7.17 z-score | 5.04 z-score | 10.2 z-score | 7.07 z-score | 6.96 z-score |
| CCGATTAACATCAACAATTCCCCTGATGTTAATCGGGTCTTGATTCGCTTGACGCTGCTG | 7.89 z-score | 8.85 z-score | 10.8 z-score | 7.14 z-score | 5.11 z-score | 5.93 z-score | 6.81 z-score |
| CCGATTAACATCACTTATCCCCCTGATGTTAATCGGGTCTTGATTCGCTTGACGCTGCTG | 4.81 z-score | 3.72 z-score | 4.72 z-score | 6.68 z-score | 2.71 z-score | 3.72 z-score | 4.19 z-score |
| CCGATTAACATCAAGTGGGAAAATGATGTTAATCGGGTCTTGATTCGCTTGACGCTGCTG | 1.71 z-score | 4.11 z-score | 4.29 z-score | 2.91 z-score |  | 2.08 z-score | 2.66 z-score |
| CCGATTAACATCAGAGTGGGAAATGATGTTAATCGGGTCTTGATTCGCTTGACGCTGCTG | 1 z-score | 2.45 z-score | 1.89 z-score | 2.83 z-score |  | 1.64 z-score | 2.27 z-score |
| CCGATTAACATCAAGATTCCCCTTGATGTTAATCGGGTCTTGATTCGCTTGACGCTGCTG | 7.59 z-score | 10 z-score | 10.8 z-score | 5.46 z-score | 6.62 z-score | 6.39 z-score | 7.18 z-score |
| CCGATTAACATCAATTCCCATCCTGATGTTAATCGGGTCTTGATTCGCTTGACGCTGCTG | 1.57 z-score | 2.99 z-score | 2.59 z-score | 1.43 z-score |  | 1.94 z-score | 1.57 z-score |
| CCGATTAACATCAACGGTGGGAATGATGTTAATCGGGTCTTGATTCGCTTGACGCTGCTG | 1.12 z-score | 1.46 z-score | 1.15 z-score | 2.19 z-score |  | 2.42 z-score | 1.41 z-score |
| CCGATTAACATCAGATGGGAAAATGATGTTAATCGGGTCTTGATTCGCTTGACGCTGCTG | 2.47 z-score | 4.24 z-score | 5.39 z-score | 2.47 z-score |  | 2.28 z-score | 2.37 z-score |
| CCGATTAACATCAAAATATTCCCTGATGTTAATCGGGTCTTGATTCGCTTGACGCTGCTG | 6.25 z-score | 7.36 z-score | 7.68 z-score | 4.81 z-score | 4.34 z-score | 6.27 z-score | 4.33 z-score |
| CCGATTAACATCAGGGGGGGCAATGATGTTAATCGGGTCTTGATTCGCTTGACGCTGCTG | 4.42 z-score | 3.92 z-score | 3.15 z-score | 4.99 z-score | 4.29 z-score | 3.72 z-score | 3.8 z-score |
| CCGATTAACATCATGTACGGGAATGATGTTAATCGGGTCTTGATTCGCTTGACGCTGCTG | 1.13 z-score | 2 z-score | 1.46 z-score | 2.7 z-score |  | 3.27 z-score | 1.26 z-score |
| CCGATTAACATCAGGGGGAATGATGATGTTAATCGGGTCTTGATTCGCTTGACGCTGCTG | 6.17 z-score | 7.14 z-score | 7.16 z-score | 6.6 z-score | 3.1 z-score | 4.98 z-score | 5.4 z-score |
| CCGATTAACATCAGGGGAATAAATGATGTTAATCGGGTCTTGATTCGCTTGACGCTGCTG | 6.25 z-score | 7.82 z-score | 8.47 z-score | 8.22 z-score | 5.48 z-score | 5.94 z-score | 5.62 z-score |
| CCGATTAACATCAACTTGGGAAATGATGTTAATCGGGTCTTGATTCGCTTGACGCTGCTG | 1.31 z-score | 2.47 z-score | 2.1 z-score | 2.33 z-score |  | 1.15 z-score | 1.54 z-score |
| CCGATTAACATCAAGATACCCCCTGATGTTAATCGGGTCTTGATTCGCTTGACGCTGCTG | 7.1 z-score | 4.31 z-score | 5.25 z-score | 4.96 z-score | 4.14 z-score | 4.36 z-score | 4.66 z-score |
| CCGATTAACATCAGAAAAACCCCTGATGTTAATCGGGTCTTGATTCGCTTGACGCTGCTG | 7.98 z-score | 8.56 z-score | 7.56 z-score | 2.03 z-score | 9.4 z-score | 7.67 z-score | 7.6 z-score |
